From PubChem BioAssay (NCATS) come the findings set out here.

The structures appear in SMILES notation. Inconclusive results are not listed. The source made the active and inactive calls. Calls come from the whole dose curve; as a rule, active = well fitted inhibition curve with a large enough effect; inconclusive = small, poorly fitted or top-dose-only effect; inactive = flat fitted curve, though single readings scatter.

Common to all, as to assay: qHTS profiling for inhibitors of Plasmodium falciparum proliferation (AID 504749); note: nearly all actives have a fitted effect of over 60% in size
Holding throughout (conditions): P. falciparum in erythrocytes, SYBR Green DNA, 72 h; series mostly up to 28.7 µM

One assay relates to CP266. In short, it runs like this: (§1)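 Three-day growth assay of blood-stage parasites in erythrocytes (0.3% parasitemia, 2.5% hematocrit) at 37 C, 5% CO2, quantified by SYBR Green DNA staining after overnight detergent lysis.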
A further assay deals with CP268. Put shortly: as §1
The test system of the next assay is CP269. Put shortly:
as §1

For another assay, the system named is CP286. In short, it runs like this: as §1
The subject of another assay is CP291. In short, it runs like this: as §1
The test system of another assay is CP297. In short, it runs like this:
as §1

A further assay deals with CP305. Put shortly: as §1
Another assay concerns CP315. Put shortly: as §1
A further assay deals with CP325. In short, it runs like this:
as §1

Another assay has as its system CP329. Put shortly:
as §1

For a further assay, the system named is CP335. Put shortly: as §1
For a further assay, the system named is DFO2036. In short, it runs like this: as §1
A further assay concerns DIV17. In short, it runs like this: as §1
The subject of the next assay is DIV30. Put shortly:
as §1

The subject of the next assay is ECU. Put shortly:
as §1

The next assay has as its system FAB9. In short, it runs like this:
as §1

A further assay deals with HB3. Put shortly: as §1
A further assay concerns Dd2. Put shortly: as §1
For a further assay, the system named is DIV14. Put shortly:
as §1

The next assay relates to GB4. In short, it runs like this:
as §1
Potency is the fitted concentration of half-maximal effect.

Turning to `C=C1CC[C@@]2(O)[C@H]3Cc4ccc(O)c5c4[C@@]2(CCN3CC2CC2)[C@H]1O5`, the Potency result with CP266, with CP268, with CP269, in the assay with CP286, with CP291 and in the assay on CP297 was “inactive” throughout. For the same molecule, the Potency entry in the assay on CP305, with CP315, with CP325, in the assay on CP329, in the assay on CP335 and in the assay on DFO2036 was “inactive” in each case. For the same molecule, the Potency result in the assay on DIV17, in the assay on DIV30, in the assay with ECU, in the assay with FAB9 and with HB3 was “inactive” throughout.

In the case of `CC1NCCOC1c1ccccc1` (stereo unspecified), the Potency result in the assay on CP266, with CP268, with CP269, with CP286, in the assay on CP291 and with CP297 was “inactive” in each case. The Potency entry in the assay on CP305, with CP315, in the assay on CP325, in the assay with CP329, in the assay with CP335 and in the assay on DFO2036 was “inactive” throughout. Further, the Potency result with DIV17, in the assay with DIV30, with Dd2, in the assay with ECU, with FAB9 and in the assay on HB3 was “inactive” each time.

As for `CCCC(C)(COC(N)=O)COC(=O)NC(C)C` (stereo unspecified), the Potency entry in the assay with CP266, in the assay on CP268, in the assay on CP269, in the assay on CP286, with CP291 and with CP297 was “inactive” each time. Besides, the Potency entry in the assay on CP305, in the assay on CP315, with CP325, in the assay on CP329, in the assay on CP335 and in the assay with DFO2036 was “inactive” in each case. Moreover, the Potency result with DIV14, with DIV17, in the assay with DIV30, in the assay on Dd2, in the assay with ECU and with FAB9 was “inactive” each time. Besides, the Potency entry in the assay on GB4 and with HB3 was “inactive” in each case.

As to `NCC1(CC(=O)O)CCCCC1`, the Potency result in the assay with CP266, with CP268, with CP269, with CP286, with CP291 and in the assay with CP297 was “inactive” each time. Moreover, the Potency result with CP305, in the assay on CP315, in the assay with CP325, in the assay with CP329, in the assay with DFO2036 and in the assay with DIV14 was “inactive” in each case. Moreover, the Potency result with DIV17, with DIV30, with Dd2, in the assay with ECU, in the assay with FAB9 and with GB4 was “inactive” throughout. In addition, the Potency result in the assay with HB3 was “inactive”.

For the molecule `CN1C(=S)CN=C(c2ccccc2)c2cc(Cl)ccc21`, the Potency result in the assay with CP266, with CP268, in the assay on CP269, with CP286, in the assay with CP291 and in the assay on CP297 was “inactive” each time. Moreover, the Potency entry in the assay with CP305, in the assay with CP315, in the assay on CP325, in the assay on CP329, with CP335 and in the assay on DFO2036 was “inactive” in each case. In addition, the Potency result in the assay on DIV14, in the assay with DIV17, with DIV30, in the assay with Dd2, in the assay with ECU and in the assay on FAB9 was “inactive” in each case. For the same molecule, the Potency entry in the assay on GB4 and in the assay with HB3 was “inactive” each time.

For the molecule `Nc1ccncc1`, the Potency result in the assay with CP266, with CP268, with CP269, in the assay with CP286, in the assay with CP291 and in the assay with CP297 was “inactive” in each case. Further, the Potency entry in the assay with CP305, with CP315, in the assay on CP325, in the assay with CP329, in the assay on CP335 and in the assay on DFO2036 was “inactive” in each case. Further, the Potency entry with DIV14, in the assay with DIV17, in the assay with DIV30, in the assay with Dd2, in the assay with ECU and in the assay with FAB9 was “inactive” each time. Besides, the Potency result in the assay on GB4 and in the assay with HB3 was “inactive” in each case.

As to `CCOP(=S)(OCC)Oc1cc(C)nc(C(C)C)n1`, the Potency result in the assay with CP266, in the assay with CP268, with CP269, in the assay on CP286, with CP291 and in the assay with CP297 was “inactive” throughout. The Potency entry in the assay on CP305, in the assay on CP315, with CP325, in the assay with CP329, in the assay with CP335 and with DFO2036 was “inactive” in each case. In addition, the Potency result in the assay with DIV14, in the assay on DIV17, in the assay on DIV30, with Dd2, in the assay with ECU and with FAB9 was “inactive” throughout. Besides, the Potency entry in the assay on GB4 and with HB3 was “inactive” throughout.

With `Cc1ncc(CNC(=O)N(CCCl)N=O)c(N)n1`, the Potency entry with CP266, in the assay on CP268, with CP269, with CP286, in the assay with CP291 and in the assay on CP297 was “inactive” throughout. The Potency entry in the assay on CP305, in the assay with CP315, in the assay on CP325, with CP329, in the assay with CP335 and in the assay with DFO2036 was “inactive” each time. The Potency result in the assay with DIV14, in the assay on DIV17, in the assay on DIV30, with Dd2, in the assay with ECU and in the assay on FAB9 was “inactive” throughout. The Potency result with GB4 and in the assay on HB3 was “inactive” each time.

Take `CC(C)(C)NCC(O)c1cc(Cl)c(N)c(Cl)c1` (stereo unspecified): the Potency entry in the assay on CP266, with CP268, with CP286, in the assay on CP315, in the assay with CP325 and with CP329 was “inactive” throughout. In addition, the Potency entry in the assay on DFO2036, in the assay with FAB9 and in the assay with HB3 was “inactive” each time. Further, the Potency in the assay on DIV14 is 12 µM (active); in the assay with DIV17, 8.49 µM (active); in the assay on Dd2, 12.6 µM (active); in the assay with GB4, 7.57 µM (active).

As to `CCN(C(C)=O)c1cccc(-c2ccnc3c(C#N)cnn23)c1`, the Potency result in the assay on CP266, in the assay with CP268, in the assay with CP269, with CP286, in the assay with CP291 and with CP305 was “inactive” throughout. Further, the Potency result in the assay with CP315, in the assay on CP325, with CP329, in the assay with CP335, with DFO2036 and with DIV17 was “inactive” each time. Besides, the Potency result with DIV30, with Dd2, with ECU, in the assay on FAB9, with GB4 and with HB3 was “inactive” in each case.

On to `Clc1ccc(COC(Cn2ccnc2)c2ccc(Cl)cc2Cl)cc1` (stereo unspecified), for which the Potency is 15.1 µM (active) in the assay on CP268; 4.78 µM (active) with CP269; 3.98 µM (active) in the assay with CP286; 7.57 µM (active) with CP291; 3.79 µM (active) with CP297; 13.5 µM (active) in the assay with CP305. Moreover, the Potency in the assay with CP315 is 15.1 µM (active); in the assay with CP325, 9.53 µM (active); in the assay with CP329, 10.7 µM (active); in the assay with CP335 it was 4.26 µM (active); in the assay on DFO2036 it was 2.51 µM (active); in the assay on DIV14, 1.9 µM (active). Further, the Potency is 1.51 µM (active) with DIV17; 1.69 µM (active) in the assay with DIV30; 2.82 µM (active) in the assay with Dd2; 0.794 µM (active) in the assay with ECU; 11.2 µM (active) in the assay with FAB9; 1.69 µM (active) in the assay with GB4. The Potency in the assay on HB3 was 3.98 µM (active).

Regarding `O=[N+]([O-])c1cc([As](=O)(O)O)ccc1O`, the Potency in the assay with CP291 was 5.1 µM (active); in the assay on CP335, 4.55 µM (active); in the assay on DFO2036, 3.55 µM (active); in the assay with DIV30, 5.73 µM (active); with Dd2 it was 3.55 µM (active); with ECU it was 3.16 µM (active). Besides, the Potency with FAB9 was 3.55 µM (active); in the assay on GB4, 4.55 µM (active); with HB3, 3.16 µM (active).

Turning to `Oc1cc(Cl)ccc1Oc1ccc(Cl)cc1Cl`, the Potency entry in the assay on CP266 and in the assay on CP305 was “inactive” throughout. The Potency in the assay on CP269 was 12 µM (active); in the assay on CP286, 12.6 µM (active); with CP297, 15.1 µM (active); in the assay with DFO2036 it was 10 µM (active); in the assay on DIV14, 3.01 µM (active); with DIV17, 6.01 µM (active). Also, the Potency in the assay with DIV30 was 6.75 µM (active); in the assay on Dd2 it was 11.2 µM (active); in the assay with ECU it was 6.31 µM (active); in the assay with FAB9, 11.2 µM (active); in the assay with GB4, 4.78 µM (active); in the assay with HB3, 8.91 µM (active).

Consider `N#CC(C#N)=Cc1ccc(O)c(O)c1`, for which the Potency result in the assay on CP266, in the assay with CP268, with CP269, in the assay with CP286, in the assay with CP291 and in the assay on CP305 was “inactive” throughout. In addition, the Potency result in the assay with CP315, in the assay with CP325, in the assay on CP329, with DFO2036, in the assay with DIV14 and with DIV30 was “inactive” each time. For the same molecule, the Potency result in the assay with Dd2, in the assay with ECU, with FAB9 and in the assay on HB3 was “inactive” each time.

In the case of `CC(CCc1ccccc1)NC(C)C(O)c1ccc(O)cc1` (stereo unspecified), the Potency result in the assay with CP266, in the assay with CP315, in the assay on DFO2036, in the assay on ECU, in the assay with FAB9 and in the assay with HB3 was “inactive” throughout. Further, the Potency was 9.53 µM (active) with DIV14 and 11.2 µM (active) with Dd2.
